Shown are actives, neighbours in structure and some others; about 21% of the full set was active somewhere.
CHX counter: Cycloheximide Counterscreen for Small Molecule Inhibitors of Shiga Toxin; cell reporter, cycloheximide protein synthesis inhibition counterscreen; max response, %; 300,000 tested, 12% active; AID 2314, 2010; in the data active means max response mostly above about 13%, no sharp cut-off; inactive means mostly below about 14%; further: read at 38.3 µM for the half of the compounds with a filed dose; 0% is about no effect
Pf growth 48h: Primary qHTS for delayed death inhibitors of the malarial parasite plastid, 48 hour incubation; P. falciparum luciferase growth in erythrocytes, 48 h; Potency, µM (series often up to 28.7 µM), for inactives: top-dose activity change, negative = inhibition, usual class: inhibitors; 310,000 tested, 5.9% active; AID 504832, 2011; further: potency means the concentration at half of the fitted maximal effect; on the % scale 0 is the no-effect control and ±100 the full control effect
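Growth was read as firefly luciferase luminescence after a 48 h, 37 C, 5% CO2 exposure of compounds to reporter-bearing P. falciparum cultures (0.1% parasitemia, 2% hematocrit final) in Albumax-supplemented RPMI 1640.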
Shiga toxin inh: A qHTS for Small Molecule Inhibitors of Shiga Toxin; Vero cells, Shiga toxin protein synthesis inhibition reporter; inhibition, % at 38.7 µM; 290,000 tested, 9.2% active; in the data active means inhibition mostly above about 28%, no sharp cut-off; inactive means mostly below about 43%; further: 0% is about no effect
NS1 inh: qHTS Assay for Inhibitors of Influenza NS1 Protein Function; Potency, µM (titrated, usually from 46.1 µM), without a hit: at the highest dose activity, positive = more growth; 270,000 tested, 0.4% active; AID 2326, 2010; calls by dose curve; further: potency means the concentration at half of the fitted maximal effect; actives are rising curves; nearly all actives have a fitted effect of over 50% in size
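Recovery from NS1-induced slow growth read by OD600 in budding yeast switched to galactose assay medium (pH 6.0, -URA) at 1:100 dilution. Compound 23 nl per well; the matching strain lacking NS1 serves as control.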
FBPA Giardia inh: qHTS Assay for Inhibitors of Fructose-1,6-bisphosphate Aldolase from Giardia Lamblia. purified Giardia FBPA. AID 2451, 2010. A8B2U2. 290,000 tested, 0.71% active. Potency, µM (highest dose often 59.6 µM), for inactives: at the top dose activity, negative = inhibition, most hits filed as inhibitors; further: potency means the concentration at half of the fitted maximal effect; on the % scale 0 is the no-effect control and ±100 the full control effect; nearly all actives have a fitted effect of over 55% in size
Target sequence (A8B2U2 whole entry, looked up): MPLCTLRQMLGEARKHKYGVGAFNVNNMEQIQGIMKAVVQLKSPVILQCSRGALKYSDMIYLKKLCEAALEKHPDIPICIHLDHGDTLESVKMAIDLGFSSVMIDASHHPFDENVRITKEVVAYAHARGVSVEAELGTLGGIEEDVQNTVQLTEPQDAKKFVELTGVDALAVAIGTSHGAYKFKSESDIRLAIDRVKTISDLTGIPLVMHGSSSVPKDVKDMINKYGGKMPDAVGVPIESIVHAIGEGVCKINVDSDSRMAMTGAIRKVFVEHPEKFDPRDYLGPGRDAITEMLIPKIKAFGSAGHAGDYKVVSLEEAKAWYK
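40 nM FBPA preincubated 10 min at RT with compound (up to 57.5 uM final), then substrate plus GAPDH/TPI/NAD/arsenate coupling and diaphorase/resazurin added. Fluorescence read after 20 min at RT, 525/598 nm.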
Pf growth 96h: Primary qHTS for delayed death inhibitors of the malarial parasite plastid, 96 hour incubation | 320,000 tested, 6.9% active | P. falciparum luciferase reporter growth, 96 h | Potency, µM (doses to about 28.7 µM), for the others: at the top dose activity change, negative = inhibition, hits mostly inhibitors | AID 504834, 2011; further: potency means the concentration at half of the fitted maximal effect; on the % scale 0 is the no-effect control and ±100 the full control effect
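P. falciparum expressing integrated firefly luciferase grown in erythrocytes (2% hematocrit, 0.05% parasitemia final) with compounds for 96 hours at 37 C, 5% CO2. Growth inhibition read as loss of luminescence after adding luciferase detection reagent.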
An asterisk follows results filed as active; i = inactive; ? = inconclusive; / = no result given; [ ] = another dose, or the depositor's remark. Unless noted, the call rests on the fitted dose curve; in most records, active means well fitted curve in the direction sought with a large enough effect; inconclusive means small, poorly fitted or top-dose-only effect, or another doubt; inactive means no such curve, though single readings can be large; an effect the other way counts as inactive or inconclusive.

SMILES	CHX counter	Pf growth 48h	Shiga toxin inh	NS1 inh	FBPA Giardia inh	Pf growth 96h
CCCCCCSc1cc(-c2nc3ccc(C)cn3c2NCc2ccccc2)ccc1OC	/	4.1µM*	/	/	/	10µM*
CCOc1ccc(CNC(=O)CCS(=O)(=O)Cc2ccc(C)cc2)cc1OC	12	7%	47	/	14%	58%
CC(Oc1ccc2ccc(=O)oc2c1)C(=O)N1CCOCC1 (stereo not drawn)	/	7%	/	/	/	15%
COc1ccc(C(CNC(=O)c2nn(-c3ccccc3)c(=O)c3ccccc23)N2CCOCC2)cc1 (stereo not drawn)	/	-49%	/	/	/	10µM*
O=C(COC(=O)CNC(=O)c1ccccc1Cl)Nc1ccccc1Cl	/	13%	/	/	/	-5%
O=C(Nc1cccc(S(=O)(=O)N2CCCCC2)c1)C1=NN(c2ccccc2)C(=O)CC1	/	5.2µM*	/	/	/	6.6µM*
O=C(Nc1cccc(Cl)c1)N1CCN(C2c3ccccc3-c3ccccc32)CC1	-1	9.3µM*	-4	2%	-4%	?
CCOC(=O)C1=C(c2ccccc2)O/C(=C(/C#N)C(F)(F)F)S1	8	9.3µM*	35	10%	0%	/
CCN1CCN(c2cc(C)c3cc(NC(=O)c4ccc5c(c4)OCO5)ccc3n2)CC1	-2	3.3µM*	-8	-9%	5%	-5%
C[C@@H]1CCC2[C@](C)(CO)C(O)CC[C@@]2(C)[C@@]12CC[C@](CO)(CCO)O2 (stereo partly drawn)	/	/	/	/	4%	/
COCCNC(=O)c1cc(-c2cccnc2)nc2ccc(Br)cc12	-1	/	-10	-3%	4%	22%
CCOc1ccc(NC(=O)c2sc3nc(N4CCOCC4)c4c(c3c2N)CCCC4)cc1	-3	?	2	5%	/	13µM*
COc1cc(/C=N\n2cnnc2)ccc1OCC(=O)Nc1ccc(C)cc1	-2	0%	16	-4%	1%	21%
CCC[N+]12CCC(CC1)C(=C(c1ccccc1)c1ccccc1)C2	1	1.3µM*	-10	-7%	0%	?
COc1ccccc1Cn1c(/C=C/c2ccccc2)nc2ccccc21	74*	?	87*	-26%	-8%	?
COc1ccc(-c2n[nH]c3c2C(c2ccc(OC)c(OC)c2)N(c2ccccc2)C3=O)cc1 (stereo not drawn)	-2	/	-12	16%	12%	0.12µM*
COC(=O)N/N=C/c1cccnc1	-4	11%	-7	2%	3%	-5%
Oc1[nH]c(N=C2N=c3ccccc3=N2)c2ccccc12	35*	-51%	60*	-41%	-11%	2.3µM*
CC(NC(=O)c1ccccc1Br)c1nnc(SCC(=O)NC2=NCCS2)n1C (stereo not drawn)	-4	0%	-6	7%	-3%	?
CC(=O)Nc1ccc(S(=O)(=O)N/N=C/c2ccc(C)s2)cc1	48*	147%	73*	13%	5%	80%
CC(C)C(=O)NNc1ccc(C(F)(F)F)cn1	6	?	-4	0%	3%	20%
CC1CC(C)CN(C(=O)c2ccc(N3CC4CC(C3)c3cccc(=O)n3C4)c([N+](=O)[O-])c2)C1 (stereo not drawn)	-3	-16%	-11	5%	-4%	?
COc1ccccc1[C@@H]1C(c2cccc(C)c2)=NN(c2ccccc2)[C@H]1C(=O)N1CCOC1=O	1	13µM*	3	?	-13%	10µM*
O=C1c2ccccc2-c2ccc(NC(=O)[C@H]3CCCC[C@@H]3C(=O)O)cc21	/	/	/	-7%	/	/
CCCNC(=O)Cn1cnc2sc(C(=O)Nc3ccc4c(c3)OCO4)c(C)c2c1=O	2	49%	-5	5%	3%	136%
SMILES	CHX counter	Pf growth 48h	Shiga toxin inh	NS1 inh	FBPA Giardia inh	Pf growth 96h
CC(C)OC(=O)c1c(N)n(CC2CCCO2)c2nc3ccccc3nc12 (stereo not drawn)	0	?	-2	-9%	-18%	49%
CCOC(=O)N/N=C1/C[C@@H](O)[C@@H](O)[C@@H]2[C@@H]3C(=O)N([C@@H](C)c4ccccc4)C(=O)[C@H]3CC[C@H]12	/	/	/	/	0%[12.9 µM]	/
CCC1(C)N([O-])C(C)=C(c2ccccc2)[N+]1=O (stereo not drawn)	2	/	8	-2%	0%	0.093µM*
Cc1ccc(C(=O)c2ccc(C)cc2)cc1	40*	i	79*	/	1%	-28%
CC(=O)c1sc(NC(=O)c2cccnc2Cl)nc1C	13	35%	-4	-3%	4%	110%
Fc1ccc(Nc2nc(-c3cccnc3)nc3ccccc23)cc1	/	/	/	/	-5%	/
COc1ccc(C2CC(O)(c3ccccc3)Oc3cc(C)c(Cl)c(C)c32)cc1 (stereo not drawn)	-3	/	-3	/	-5%	/
Cc1ccccc1-n1c(SCC(=O)N2CCN(c3ccccn3)CC2)nnc1N1CCOCC1	/	?	/	/	/	-18%
CC1(c2nnc(-c3cccc(Cl)c3)o2)CC(c2cccc([N+](=O)[O-])c2)=NO1 (stereo not drawn)	-2	15%	-2	2%	7%	40%
O=C(COc1ccccc1)N=C1SC2CS(=O)(=O)CC2N1c1cccc(F)c1 (stereo not drawn)	5	17%	-8	0%	/	?
CCOC(=O)c1c(C)nsc1NC(=O)C1CCCCC1	-5	15%	-7	-18%	2%	?
O=S(=O)(c1ccc(Cl)c(C(F)(F)F)c1)N1CCN(CC(O)COCC2CCCO2)CC1 (stereo not drawn)	32*	-11%	-9	-1%	?	112%
CN1CCN(C(=O)c2ccc3c(c2)N(Cc2cccc(Cl)c2)C(=O)c2ccccc2S3(=O)=O)CC1	-3	?	-8	-18%	/	12µM*
N/C(=N\OC(=O)CCCOc1ccccc1)c1ccccn1	26*	30%	42*	-4%	0%	-22%
O=C(c1cccc(F)c1)N1CCC[C@@]2(CCN(Cc3ccncc3)C2)C1	/	/	/	/	-5%	/
Cc1cc(Cl)ccc1Oc1ccccc1C(=O)CC#N	0	-1%	-4	/	-17%	?
O=S1(=O)CCOC[C@H](c2ccccc2)N1Cc1ccccc1F	-1	59%	-7	-34%	9%	83%
CCN(CC)CCCNC(=O)c1sc2ncn(CC(=O)Nc3ccc(C)c(Cl)c3)c(=O)c2c1C	-5	13µM*	-10	/	1%	-5%
O=C(Nc1ccc(-c2cn3ccccc3n2)cc1)c1ccco1	58*	219%	68*	-19%	-1%	128%
COC(=O)c1nc2cc3c(cc2c(C)c1C(=O)OC)OCO3	4	18%	6	2%	2%	55%
COc1ccc2cc3c(N)c(C(=O)NCc4ccco4)sc3nc2c1	11	-86%	42*	?	-1%	?
Cc1ccc(C(=O)N2CCCC(C(=O)c3ccc(Oc4ccccc4)cc3)C2)cn1 (stereo not drawn)	-2	-15%	-6	-33%	-4%	8.3µM*
COc1ccc2c(c1)OC[C@H]1[C@H]2N2C(=O)c3cc(OC)ccc3NC(=O)[C@@]2(C)[C@H]1c1ccccc1	/	5.2µM*	/	/	/	6.6µM*
